Source: PubChem
Rows were chosen to be rich in hits. Some 8% of all compounds tested hit in one or more screens of this group.
FMDV inh = blocks foot and mouth disease virus; FMDV antiviral cell-based qHTS; Potency, µM (series often up to 57.9 µM), inactives show top-dose activity change, negative = inhibition, usual class: inhibitors; 410,000 tested, 1.2% active; AID 1159524; calls by dose curve; tested in HEK293T cells; note: read-out not given here; potency is the fitted concentration of half-maximal effect; % is set by controls: 0 for no effect and ±100 for the full control effect; nearly all actives have a fitted effect of over 45% in size
HCV inh = blocks hepatitis C virus; 340,000 tested, 3.4% active; AID 651820; Huh7.5.1 HCVcc-Cre infection, luciferase reporter, 44 h; Potency, µM (highest dose often 41.8 µM), for inactives: at the highest dose activity change, negative = inhibition, hits mostly inhibitors; active = well fitted inhibition curve with a large enough effect; inconclusive = small, poorly fitted or top-dose-only effect, or another doubt; inactive = no such curve, though single readings can be large or run the other way; note: potency is the fitted concentration of half-maximal effect; % is set by controls: 0 for no effect and ±100 for the full control effect
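Luciferase read-out (15 sec integration) after a 15 min room-temperature substrate step quantifies HCVcc-Cre infection. Cells, 1,000 per well, had compound added 4 h post-plating, then virus at ~0.5 moi, and were cultured 44 h.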
HCMV inh = inhibitors of human cytomegalovirus; HFF cells, HCMV-luciferase reporter, 72 h; active compounds read low; activity change, negative = inhibition, % at 57.5 µM; 410,000 tested, 4.5% active; in the data active = activity change below about -60%; inconclusive = no clear call, values can overlap the other calls; inactive = above about -39%; note: % is set by controls: 0 for no effect and ±100 for the full control effect
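After 16 h attachment at 37C, HFF cells received test compound and HCMV-luciferase (1 PFU/cell); reporter luminescence read 72 h later, data normalized against buffer-only and known inhibitor Salinomycin.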
LASV entry inh = blocks Lassa virus binding to or entry into cells | 300,000 tested, 1.2% active | Potency, µM (titrated, usually from 37.9 µM), without a hit: at the highest dose activity change, negative = inhibition, most hits filed as inhibitors | Lassa virus pseudotype entry inhibition, cell reporter; calls by dose curve; tested in HEK293 cells; note: potency is the fitted concentration of half-maximal effect; % is set by controls: 0 for no effect and ±100 for the full control effect; nearly all actives have a fitted effect of over 50% in size
MARV entry inh = inhibitors of Marburg virus binding or cell entry; Potency, µM (highest dose often 37.8 µM), for inactives: at the highest dose activity change, negative = inhibition, usual class: inhibitors; 300,000 tested, 1.8% active; Marburg virus pseudotyped entry inhibition, cell reporter; AID 540276; calls by dose curve; tested in HEK293 cells; note: potency is the fitted concentration of half-maximal effect; % is set by controls: 0 for no effect and ±100 for the full control effect
SARS PLpro yeast = blocks SARS-CoV papain-like protease in a yeast assay; S. cerevisiae expressing SARS-CoV PLpro, growth rescue; Potency, µM (top dose mostly 32.9 µM), for inactives: top-dose activity, positive = growth rescue, actives largely listed as activators; 330,000 tested, 0.19% active; AID 485353; calls by dose curve; note: potency is the fitted concentration of half-maximal effect; 0% is about no effect; nearly all actives have a fitted effect of over 55% in size
* hit, by the source's call; ? = inconclusive; nt = no result given; + = active, no number; [ ] = remark or other dose.

SMILES	FMDV inh	HCV inh	HCMV inh	LASV entry inh	MARV entry inh	SARS PLpro yeast
Cc1cccc(Cc2c(C)nc3nc(SCc4cccc(F)c4)nn3c2C)c1	-13%	nt	15	1%[46.1 µM]	nt	nt
COc1ccc(OC)c(N/C(N)=N/c2nc(C)cc(C)n2)c1	-22%	?	53	nt	nt	-1%
CCn1c2ccc(/C(C)=N\O)cc2c2cc(/C(C)=N\O)ccc21	-14%	10µM*	5	0%	-29%	1%
CCOC(=O)CN1C(=O)[C@@]2(C[C@@H](C)C[C@@H](C)O2)c2ccccc21	nt	nt	nt	nt	-18%[14.2 µM]	nt
COc1nc2ccccc2c(=O)n1-c1ccc(Cl)cc1	-7%	3%	-61*	?	10%	-5%
Cc1cc(C[n+]2ccsc2N)c2ncccc2c1	-13%	-5%	-15	nt	nt	4%
COc1ccc(-n2c(/C=C/c3ccc(O)c(OC)c3)nc3ccccc3c2=O)cc1	-22%	11µM*	-99*	nt	nt	-5%
O=C(Nc1nc2c(F)cc(F)cc2s1)c1ccc([N+](=O)[O-])o1	-4%	-17%	9	nt	nt	-7%
O=S(=O)(Cc1ccccc1)Oc1ccccc1	-2%	11%	-63*	23%[46.1 µM]	27%[46.1 µM]	3%
CCS(=O)(=O)c1ncc(Cl)c(C(=O)Nc2ccccc2)n1	?	nt	-103*	?	?	nt
C[C@H](NC(=O)[C@H]1N2C(=O)c3ccccc3C2SC1(C)C)C(=O)N1CCC[C@H]1C(=O)O (stereo not given in full)	-6%	1µM*	14	nt	nt	-1%
CCCc1cc(-c2n[nH]c(=S)n2C(C)c2ccccc2)cs1 (stereo not given)	0%	5%	-35	-23%	?	22µM*
Cc1ccccc1C1=NOC2CN(C(=O)COc3ccccc3)CC12 (stereo not given)	nt	nt	-23	nt	nt	nt
CCCCCCn1c(N)c(C(=O)NCCN2CCOCC2)c2nc3ccccc3nc21	11µM*	?	-19	?	?	-7%
O=C(CSc1ncc2c(n1)-c1ccccc1N(Cc1ccc(Cl)cc1)S2(=O)=O)c1ccc(Cl)cc1	-4%	nt	0	?	nt	nt
Cc1ccc2c(c1)-c1onc(C(=O)N(C)c3cccc(C(F)(F)F)c3)c1CO2	-12%	nt	-22	-2%[46.1 µM]	nt	nt
Cc1ccc(-n2nc(CC#N)c(C#N)c2N)cc1	-8%	-3%	-6	13%	?	4%
Cc1nn(-c2ccccc2)c(C)c1C(=O)OCC(=O)c1c(N)n(CC(C)C)c(=O)n(C)c1=O	32µM*	5.6µM*	-79*	6.5µM*	?	-1%
CC(=O)N1c2c(cc(Br)cc2S(=O)(=O)Nc2ccc(OC(F)(F)F)cc2)CC1C (stereo not given)	25%	nt	-82*	4%[46.1 µM]	-23%[46.1 µM]	nt
CCN(CC)CCNC(=O)C(=O)NCC(c1cccnc1)N1CCN(c2ccccc2)CC1 (stereo not given)	-16%	nt	7	2%[46.1 µM]	nt	nt
O=C(CSc1nnc(NC2CCCCC2)s1)N1CCOCC1	10%	9%	86	nt	nt	-2%
CCCCCc1cc(=O)oc2c(C(CCN(CC)CC)c3ccc(OC)cc3)c(OC)cc(OC)c12 (stereo not given)	-5%	?	-81*	nt	nt	0%
O=C(COc1cc2oc(=O)c3c(c2cc1Cl)CCCC3)NCc1cccnc1	-10%	?	?	8%[46.1 µM]	?	5%
Fc1cnc(Cl)nc1N1CCN(c2ccccc2)CC1	-10%	-1%	-9	-25%	-6%[46.1 µM]	1%
Cc1cc(NC(=O)Nc2ccc3c(ccn3C)c2)sn1	45%	0.56µM*	-5	?	?	nt
N[C@H](Cc1ccc(N(CCCl)CCCl)cc1)C(=O)O	nt	nt	nt	nt	5.8µM*	nt
COc1cc(C(=O)N2CCN(CCc3ccccn3)CC2)cc(OC)c1OC	-10%	nt	11	?	?	nt
COc1ccc(NC(=O)Nc2cccc3ccccc23)cc1S(N)(=O)=O	8%	18%	-5	4µM*	10%[46.1 µM]	2%
